From PubChem
This is a sample that favours compounds with a hit; in the whole collection about 0.49% have one here.
EPAC2 agonist: EPAC2 (human) agonism; 360,000 compounds, 0.079% hits; Potency, µM (doses to about 154 µM), for inactives: top-dose activation, most hits filed as activators; EPAC2 activation, biochemical qHTS; response scale: 100% = 6.5 mM cAMP response; Q8WZA2; further: nearly all actives have a fitted effect of over 50% in size
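In this primary screen, activation is scored as increased exchange of BODIPY-GDP from Rap1B by 100 nM EPAC2, with 50 uM GDP as competitor. Signal is normalized to the 6.5 mM cAMP agonist control.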
EPAC2 antagonist: EPAC2 (human) antagonism. Q8WZA2. EPAC2 GEF exchange of Rap1B-BODIPY-GDP, fluorescence. Potency, µM (titrated, usually from 114 µM), without a hit: at the highest dose activity, negative = inhibition, actives largely listed as inhibitors. 360,000 compounds, 0.18% hits; further: on the % scale 0 is the no-effect control and ±100 the full control effect; nearly all actives have a fitted effect of over 45% in size
USP1-UAF1 inh: blocks the human USP1/UAF1 deubiquitinase complex; recombinant USP1/UAF1, Ub-Rhodamine cleavage fluorescence; 390,000 compounds, 0.23% hits; AID 743255; Potency, µM (highest dose often 57.1 µM), inactives show top-dose activity change, negative = inhibition, most hits filed as inhibitors; O94782; further: on the % scale 0 is the no-effect control and ±100 the full control effect; nearly all actives have a fitted effect of over 60% in size
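Step one: compound is pinned into 1nM USP1/UAF1 in HEPES pH 7.8 buffer with TCEP. Step two: 15 min room-temperature incubation. Step three: Ub-Rho (150nM final) starts cleavage, tracked by fluorescence over six one-minute reads.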
EPAC1 agonist: activates human EPAC1 exchange factor. Potency, µM (doses to about 154 µM), without a hit: at the highest dose activation, most hits filed as activators. EPAC1 agonist qHTS, biochemical assay; response scale: 100% = response to 6.5 mM cAMP. 360,000 compounds, 0.073% hits. O95398; further: nearly all actives have a fitted effect of over 60% in size
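Fluorescent GDP-exchange assay: 100 nM EPAC1 with 250 nM Rap1B preloaded with BODIPY-GDP and 50 uM GDP; compounds tested as concentration series, 5 min at room temperature, then read every 5 min for 30 min (ex 480/em 540 nm); normalized to 6.5 mM cAMP.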
EPAC1 antag: EPAC1 (human) antagonism. O95398. EPAC1 GEF assay, Rap1b-BODIPY-GDP exchange fluorescence. Potency, µM (series often up to 115 µM), for inactives: at the highest dose activity change, negative = inhibition, actives largely listed as inhibitors. 360,000 compounds, 0.14% hits;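 further: plate controls were vehicle for no effect and positive control for full effect; nearly all actives have a fitted effect of over 50% in size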
An asterisk follows results filed as active; ? = inconclusive; . = no result shown. The call rests on the fitted dose curve; in most records, active means well fitted curve in the direction sought with a large enough effect; inconclusive means small, poorly fitted or top-dose-only effect, or another doubt; inactive means no such curve, though single readings can be large; an effect the other way counts as inactive or inconclusive. Potency means the concentration at half of the fitted maximal effect.

SMILES	EPAC2 agonist	EPAC2 antagonist	USP1-UAF1 inh	EPAC1 agonist	EPAC1 antag
CCOC(=O)c1cc(-c2ccccc2)n(CC(=O)Nc2cc(Cl)c(OC)cc2OC)c1C	.	.	-13%	.	.
CCN(CC)c1ccc2cc(C(N)=O)c(=O)oc2c1	7%	-3%	?	3%	0%
O=C1/C(=C/C=C/c2ccco2)SC(=S)N1c1ccc(O)cc1	10%	23%	-16%	15%	?
O=C(NCc1cc(C(F)(F)F)ccc1Cl)c1cccc2c1C(=O)c1ccc(N3CCC(N4CCCCC4)CC3)cc1S2(=O)=O	89µM*	?	-25%	-12%	?
CCN(CC)c1ccc2cc(C(=O)Nc3ccccn3)c(=O)oc2c1	100µM*	205%	?	13%	4%
COc1ccccc1N1CCN(C(=O)CCc2nnc3n(C)c(=O)c4sccc4n23)CC1	.	.	-1%	.	.
Brc1cc2c(cc1CSc1ncccn1)OCO2	20%	35µM*	?	4%	-26%
COc1ccccc1C(=O)Nc1ccc(S(=O)(=O)Nc2nc(C)cc(C)n2)cc1	.	.	-24%	.	.
COc1ccc(-c2[nH]c(-c3ccc(SC)cc3)nc2SCC(=O)Nc2nccs2)cc1	-1%	0%	-8%	3%	71µM*
COc1ccc(Br)cc1CNC(=O)c1ccc2nc(C(C)C)oc2c1	.	.	-17%	.	.
CCCc1cc(N2CCN(c3ccccc3F)CC2)n2cnnc2n1	.	.	-15%	.	.
CCOC(=O)N1CCN(/C=C(\C#N)c2nc3ccccc3s2)CC1	-3%	-4%	-19%	7%	?
CC(=O)Nc1ccc(C2=NNC(=Nc3ccc(S(=O)(=O)N4CCOCC4)cc3)SC2)cc1	7%	2%	16µM*	12%	-3%
CC(C)Cc1csc(NC(=O)c2ccc(F)cc2)c1C(=O)O	-2%	-1%	-25%	5%	35µM*
O=C1NC(=S)S/C1=C\c1cc(Cl)cc(Cl)c1O	-11%	56µM*	?	-10%	40µM*
CCc1cc2c(cc3c(=O)n(CCCC(=O)NCc4cccc(Cl)c4)ncn32)s1	.	.	-24%	.	.
CCCCCNc1nc2c(-c3ccccc3)nnn2c2ccccc12	.	.	-18%	.	.
CCOC(=O)c1c(-c2ccccc2)csc1NC(=O)/C(C#N)=C\c1ccc(O)c(OC)c1	-5%	?	16µM*	-4%	-11%
O=C1/C(=C/c2ccco2)Oc2c1ccc(O)c2CN1CCCCC1	-34%	53%	32µM*	?	-16%
COc1ccc(C2N(c3ccc(Cl)cc3)N=C(C(C)=O)N(C)N2C(C)=O)cc1 (stereo not drawn)	13%	20µM*	-9%	5%	6%
C=CCN1C(=O)/C(=C/c2ccc(OC(C)=O)c(OCC)c2[N+](=O)[O-])SC1=S	13%	-29%	14µM*	0%	71µM*
CCOC(=O)C1=C(c2ccccc2)N=c2s/c(=C\c3ccc(O)cc3)c(=O)n2C1c1cccs1 (stereo not drawn)	24%	16%	28µM*	24%	6%
O=C(c1ccco1)N1N=C(C2CCCCC2)CC1(O)C(F)(F)F (stereo not drawn)	0%	?	-9%	-4%	-19%
Cc1cc(C)c(S(=O)(=O)/N=C2\C=C(Nc3ccc(C(=O)O)cc3)C(=O)c3ccccc32)c(C)c1	4%	28%	14µM*	100µM*	-5%
Cc1cc(SCC(=O)c2ccc(O)c(O)c2)nc2ccccc12	19%	-30%	-10%	13%	28µM*
CC1(C)c2ccccc2N(CC(N)=O)C12C=Cc1ccccc1O2 (stereo not drawn)	-1%	18µM*	-7%	-8%	-18%
Cc1ccc(NC2=C(N3CCOCC3)C(=O)c3ccccc3C2=O)cc1	20%	-6%	40µM*	28%	-7%
Cc1cccc(N2CCN(C(=O)Cn3c(C)c4cnn(-c5ccccc5)c(=O)c4c3C)CC2)c1C	.	.	-23%	.	.
